Hsp70 activator: Hsp70 transcriptional activators, primary screen, cell-based, HeLa, Hsp70 promoter luciferase, luminescence, 10 µM | HeLa Hsp70 promoter luciferase reporter; scaled: vehicle 0, proteasome-inhibitor control 100% | activation, % at 10 µM | 200,000 compounds, 0.04% hits;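 active = activation above the mean across all tested compounds plus 3 SD, cutoff set per campaign, cut at about 5.5% in these data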;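 also: 100% = MG132 at 30 µM as the positive control and 0% = DMSO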
S1P4 antag: S1P4 receptor antagonists, primary screen, cell-based. Sphingosine 1-phosphate receptor 4 (Homo sapiens), O95977. inhibition, % at 4.98 µM. 220,000 compounds, 0.26% hits. S1P4-expressing cells, antagonist mode, reporter read-out; in the data active = inhibition above about 29%;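 also: 0% = wells stimulated with agonist and 100% = vehicle wells without agonist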
S1P4 ag: S1P4 receptor agonists, primary screen, cell-based. Sphingosine 1-phosphate receptor 4 (Homo sapiens), O95977. S1P4-expressing cell line, agonist reporter assay. activation, % at 4.98 µM. 220,000 compounds, 0.35% hits. AID 1509, 2009; in the data active = activation above about 11%;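 also: 0% = DMSO vehicle and 100% = reference agonist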
HSF1 inhib: HSF1 inhibitors in luciferase reporter cells, primary screen, cell-based, NIH3T3, luminescence; 300,000 compounds, 0.77% hits; AID 2098, 2009; NIH3T3-HGL HSE-luciferase, MG132-induced, luminescence 8 h; stronger effect = lower value; activity change, negative = inhibition, % at 7.5 µM (by protocol);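 active = more than half of replicate wells show activity change below -50%, luminescence cut by over half; inconclusive = some wells, but at most half, below -50%; inactive = no replicate well below -50%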;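 also: luciferase reports HSF-1 transcriptional activity via heat shock element; 0% = median of DMSO wells and -100% = zero luminescence signal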
S1P3 antagonist: S1P3 receptor antagonists, primary screen, cell-based | Sphingosine 1-phosphate receptor 3 (Homo sapiens), Q99500 | CHO S1P3 NFAT-BLA reporter, FRET fluorescence, antagonist mode | inhibition, % at 4.98 µM | 170,000 compounds, 0.27% hits | AID 485, 2006;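 active = inhibition above the plate cutoff, the mean inhibition of test wells on that plate plus 3 SD, cut at about 28% in these data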;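 also: cells challenged with S1P at its EC80 of 0.8 µM; blue over green emission ratio from cleaved BLA substrate after 4 h stimulation; 0% = S1P-stimulated wells and 100% = unstimulated DMSO-only wells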
Target sequence (Q99500 whole entry, looked up): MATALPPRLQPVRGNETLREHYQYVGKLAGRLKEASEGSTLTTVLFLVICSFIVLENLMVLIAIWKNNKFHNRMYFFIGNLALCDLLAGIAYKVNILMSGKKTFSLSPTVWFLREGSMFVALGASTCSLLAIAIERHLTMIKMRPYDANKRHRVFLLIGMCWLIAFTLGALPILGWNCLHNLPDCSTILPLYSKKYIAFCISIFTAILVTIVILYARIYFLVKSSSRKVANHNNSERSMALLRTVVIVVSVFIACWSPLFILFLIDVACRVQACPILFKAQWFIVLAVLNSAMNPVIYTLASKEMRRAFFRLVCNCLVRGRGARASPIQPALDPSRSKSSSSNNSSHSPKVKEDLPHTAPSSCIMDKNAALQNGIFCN
HSF1 activator: HSF-1 activators, primary screen, NIH3T3-HGL cells, MG132 stress, luminescence, single point | AID 504408, 2011 | NIH3T3-HGL HSF-1 luciferase reporter, 8 h; 100% = twice DMSO control signal | 300,000 compounds, 1.7% hits | activation, % at 9 µM;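 active = mean replicate activation of at least 50% with a set share of replicates each reaching 50%; inconclusive = only one of those two conditions met; inactive = mean below 50% and too few replicates reaching it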;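 also: 0% = median of the neutral control wells and 100% = twice that signal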
Active calls of the source: *; ? = inconclusive; . = not tested or not shown. Sampled rows, rich in hits. Any-hit rate of the full collection: about 2.9%.

SMILES | Hsp70 activator | S1P4 antag | S1P4 ag | HSF1 inhib | S1P3 antagonist | HSF1 activator
COc1ccc(CCNC(=O)C2CCCN(S(=O)(=O)c3ccc(F)cc3)C2)cc1OC (stereo unspecified) | . | . | . | -57* | . | -67
CCC(C)[C@H](NC(=O)NCc1ccc(S(N)(=O)=O)cc1)C(=O)O (stereo partly specified) | . | 3 | 0 | -9 | -3 | -20
COCCC(=O)N1CCC(Oc2ccc(C(=O)N3CCCC(CCCO)C3)cc2)CC1 (stereo unspecified) | . | . | . | -4 | . | 11
CCOc1cccc(/C=N/NC(=S)Nc2ccccc2[N+](=O)[O-])c1O | 0 | -5 | -1 | -79* | -19 | -82
O=C(O)/C(=C\c1cccs1)c1ccccc1 | 0 | -13 | 1 | -3 | 0 | -5
O=C(N/N=C/c1ccccn1)c1cc(-c2ccc(Cl)cc2)nc2ccccc12 | -1 | 5 | 0 | 113 | -1 | 147*
Cc1ccc(S(=O)(=O)ON2C(=O)c3ccccc3C2=O)c(C)c1 | 0 | -15 | 1 | . | -9 | .
CCOC(=O)c1c(C)n(C)c2c(C)cc(O)c(OC(=O)CC)c12 | 0 | 8 | -1 | -3 | -10 | -18
CCN(CC)CCNC(=O)Cc1nn(Cc2ccccc2)c(=O)c2ccccc12 | 0 | -8 | 2 | -2 | 14 | 4
O=C(NCC1CCCO1)c1onc(CSc2ccc(Cl)cc2)c1C(=O)O (stereo unspecified) | 0 | 5 | 1 | -61* | . | -70
Cc1cccc(-n2ncc3c2CCCC3NC(=O)Cc2c(C)noc2C)c1C (stereo unspecified) | . | . | . | -1 | . | -12
S=c1[nH]nc(COc2ccc(Cl)cc2)n1Cc1ccco1 | 0 | -17 | 0 | 1 | -12 | 31
O=C(NCCCCCCNC(=O)c1ccncc1)c1ccncc1 | . | . | . | 1 | . | 1
Cc1nc(C(=O)NNC(=O)c2cccc(Cl)c2)c(C(F)(F)F)o1 | . | -10 | 3 | -71* | -1 | -77
O=S(=O)(/N=C(/Nc1cccc2ccccc12)c1ccccc1)c1ccc(F)cc1 | . | . | . | 8 | . | 52*
COc1cccc(-c2nc(N3CCN(c4ccccc4)CC3)c3ccccc3n2)c1O | 0 | -8 | 0 | 35 | . | 66*
CCCN1CCN(C(=O)c2cc(COc3ccc4ncccc4c3)on2)CC1 | 0 | -8 | -1 | -57* | 3 | -66
Cc1onc(-c2c(F)cccc2Cl)c1C(=O)c1ccc(F)cc1 | . | 4 | 2 | -8 | 5 | 4
O=C1c2ccccc2C(=O)N1CCc1csc(-c2cccc(Cl)c2)n1 | 0 | 3 | 0 | -33 | . | -51
O=C(Nc1nccs1)C1CCN(S(=O)(=O)c2ccccc2)CC1 | . | . | . | 0 | . | 6
Cc1onc(-c2ccccc2)c1C(=O)OCC(=O)N1CCN(c2ccccc2)CC1 | . | . | . | -5 | . | -10
CCc1nn(C(CC)C(=O)NCCc2ccc(OC)cc2OC)c(=O)c2cc3occc3n12 (stereo unspecified) | . | . | . | 12 | . | 28
CN(C)c1ccc(P(=O)(OC2CCCCC2)C(O)c2ccncc2)cc1 (stereo unspecified) | . | -15 | 0 | 7 | 11 | 13
CCc1ccc(N(C(=O)c2snc(C(N)=O)c2N)C(C(=O)NCC2CCCO2)c2ccco2)cc1 (stereo unspecified) | . | . | . | -1 | . | 20
COC(=O)c1sccc1NC(=O)CC1C(=O)NCCN1C(=O)c1ccc(N(C)C)cc1 (stereo unspecified) | . | 1 | 0 | -5 | -13 | 0
SMILES | Hsp70 activator | S1P4 antag | S1P4 ag | HSF1 inhib | S1P3 antagonist | HSF1 activator
CCOc1ccc(NC(=O)c2ccc(NC(=S)NC3CCCCC3)cc2)cc1 | 0 | 6 | -2 | 16 | 8 | 14
CCC(=O)OCCNc1cc(SCCC(=O)OC)c2nonc2c1[N+](=O)[O-] | 0 | -14 | -1 | 6 | -21 | 17
O=C(NCc1ccc2c(c1)OCO2)c1nc(S(=O)(=O)Cc2ccccc2)ncc1Cl | . | . | . | -89* | . | -89
Cc1cc(NCc2ccccc2)n2ncc(-c3ccccc3)c2n1 | . | . | . | 40 | . | 80*
O=C(NCc1ccccc1)c1ccc(Cl)cc1 | . | 5 | -3 | 0 | 2 | 0
Cc1cc(/C=C2\SC(=S)N(C)C2=O)c(C)n1-c1cccc(O)c1 | . | 6 | 0 | -29 | -17 | -37
O=C(C1CC1)N1CCc2cc(S(=O)(=O)NCc3ccccc3)ccc21 | . | . | . | -4 | . | 0
CCN(CC)CCNC(=O)c1cn(CC)c2ccc(S(=O)(=O)N3CCc4ccccc4C3)cc2c1=O | . | . | . | -13 | . | -5
O=C(/C=C/c1cn(-c2ccccc2)nc1-c1cccnc1)c1ccco1 | 1 | 17 | -2 | 97 | -3 | 119*
O=C(c1cc(-c2ccc(O)cc2)on1)N1CCCCCC1 | . | . | . | 54 | . | 68*
Cc1ccc(C(OCC(O)CNC(CO)C(O)c2ccc([N+](=O)[O-])cc2)c2ccccc2)cc1 (stereo unspecified) | . | . | . | 9 | . | -4
O=C(Nc1ccc(C2SCCS2)cc1)c1ccccc1 | . | 11 | 1 | 31 | -2 | 54*
CCOC(=O)N1C(=O)[C@@](CC)(c2ccccc2)N1C(=O)OCC | . | . | . | -55* | . | -65
CC(C)(C)C(=O)/C(C#N)=C/c1cccs1 | . | 13 | 0 | 0 | -8 | 11
O=C1c2ccccc2S(=O)(=O)N1CC1CC(c2ccc(Cl)cc2)=NO1 (stereo unspecified) | 0 | 2 | -1 | 66 | -8 | 82*
Cc1ccccc1Cn1cc(C)c(=O)[nH]c1=O | 0 | -11 | 2 | -4 | -12 | -4
O=C(N/N=C/c1ccc(F)cc1)c1ccc(OCc2ccccc2)cc1 | . | -13 | -2 | -75* | 14 | -82
CCOC(=O)N1CCN(C(=O)c2ccc(CS(=O)(=O)c3c(Cl)cccc3Cl)o2)CC1 | 0 | -2 | 0 | -77* | -19 | -82
Cc1cc(C)n2nc(N)c(N=Nc3cccc(Cl)c3)c2n1 | 0 | -8 | 0 | 7 | -19 | 56*
COc1cccc(N=c2oc3ccccc3cc2-c2nc3ccccc3[nH]2)c1 | 0 | 5 | 3 | 25 | . | 71*
O=C(Cc1c(F)cccc1Cl)Nc1nc2ccccc2s1 | 0 | -8 | 1 | 35 | -14 | 62*
CN(Cc1nc(-c2ccccc2)no1)C(=O)c1ccc2c(c1)OCO2 | . | . | . | -59* | . | -62
COc1ccc(-n2ncc3c(NCc4cccs4)ncnc32)cc1 | 1 | -16 | -3 | 23 | 39 | 47
Fc1ccccc1CSc1nnc(-c2cnccn2)n1Cc1ccco1 | 0 | -15 | -3 | 49 | -2 | 67*
